# Assay results: publication PMC7862700, “An all-to-all approach to the identification of sequence-specific readers for epigenetic DNA modifications on cytosine”
# Tests used:
# Assay in all cases: DAPPL (digital affinity profiling via proximity ligation, sequencing); 10 mM Tris-HCl pH 7.5, 50 mM NaCl, 1 mM DTT, 4% glycerol, room temperature, 30 min; GST-TFs on glutathione beads, 16-mer random dsDNA library, 0.1% formaldehyde crosslink after washing; high values mean tight binding
# FEV = target: T1, FEV (Homo sapiens, UniProt Q99581 1-238); settings: protein: recombinant; tags: N-terminal GST; dsDNA, one strand shown
# T1 sequence: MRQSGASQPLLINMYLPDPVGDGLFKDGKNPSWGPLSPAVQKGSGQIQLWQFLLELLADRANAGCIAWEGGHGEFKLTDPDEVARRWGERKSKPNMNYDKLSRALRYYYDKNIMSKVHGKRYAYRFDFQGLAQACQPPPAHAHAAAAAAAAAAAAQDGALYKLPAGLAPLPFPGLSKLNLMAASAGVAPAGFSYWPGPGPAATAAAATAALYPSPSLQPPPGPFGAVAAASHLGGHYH
# How it was run: (§1)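 GST fusions of human transcription factors were expressed in yeast and captured with glutathione beads. Once given DNA barcodes and pooled alongside a tag-only sample, they were incubated for 30 min at room temperature with 200 nmole of a random double-stranded 16-mer DNA library in Tris/NaCl/DTT/glycerol buffer, then washed, crosslinked (0.1% formaldehyde), proximity-ligated, PCR-amplified and sequenced on an Illumina NextSeq500. The binding signal of each hexamer is its read frequency for a factor divided by its frequency for the tag-only sample.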
# ETV5 = ETV5 (Homo sapiens, UniProt P41161 1-510); settings: protein: recombinant; tags: N-terminal GST; dsDNA, one strand shown
# ETV5, sequence (P41161 whole entry): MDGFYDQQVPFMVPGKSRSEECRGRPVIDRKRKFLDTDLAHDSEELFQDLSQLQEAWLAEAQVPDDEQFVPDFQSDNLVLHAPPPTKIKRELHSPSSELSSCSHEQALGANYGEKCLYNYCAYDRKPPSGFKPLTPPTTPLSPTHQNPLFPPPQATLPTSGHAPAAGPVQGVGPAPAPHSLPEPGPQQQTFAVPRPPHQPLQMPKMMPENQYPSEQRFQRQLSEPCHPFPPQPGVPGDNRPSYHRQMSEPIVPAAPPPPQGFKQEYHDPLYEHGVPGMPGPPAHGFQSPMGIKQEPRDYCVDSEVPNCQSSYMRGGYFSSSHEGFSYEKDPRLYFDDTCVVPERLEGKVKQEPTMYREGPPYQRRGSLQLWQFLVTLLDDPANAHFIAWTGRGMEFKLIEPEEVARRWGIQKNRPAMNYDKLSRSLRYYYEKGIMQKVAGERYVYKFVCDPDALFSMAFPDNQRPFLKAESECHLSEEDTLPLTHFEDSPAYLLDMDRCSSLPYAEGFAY
# How it was run: as §1
# HSF1 = HSF1 (Homo sapiens, UniProt Q00613 1-529); settings: protein: recombinant; tags: N-terminal GST; chain copies: 3; dsDNA, one strand shown
# HSF1, sequence (Q00613 whole entry): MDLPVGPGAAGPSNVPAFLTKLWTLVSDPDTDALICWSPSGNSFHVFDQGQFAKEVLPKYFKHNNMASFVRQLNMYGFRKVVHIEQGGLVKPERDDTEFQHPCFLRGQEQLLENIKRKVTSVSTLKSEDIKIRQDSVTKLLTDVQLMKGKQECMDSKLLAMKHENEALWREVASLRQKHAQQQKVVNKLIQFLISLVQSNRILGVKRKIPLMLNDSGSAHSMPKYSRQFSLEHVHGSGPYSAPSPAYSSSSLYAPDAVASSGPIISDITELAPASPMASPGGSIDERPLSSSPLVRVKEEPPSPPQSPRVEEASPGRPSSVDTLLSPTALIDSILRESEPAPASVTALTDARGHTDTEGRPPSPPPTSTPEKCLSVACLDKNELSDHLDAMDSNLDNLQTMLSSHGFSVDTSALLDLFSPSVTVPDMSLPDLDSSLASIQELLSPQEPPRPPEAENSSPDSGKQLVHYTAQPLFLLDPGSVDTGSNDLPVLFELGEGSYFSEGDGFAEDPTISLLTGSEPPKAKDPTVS
# How it was run: as §1
# SPIC = target: T2, SPIC (Homo sapiens, UniProt Q8N5J4 1-248); settings: protein: recombinant; tags: N-terminal GST; dsDNA, one strand shown
# T2 sequence: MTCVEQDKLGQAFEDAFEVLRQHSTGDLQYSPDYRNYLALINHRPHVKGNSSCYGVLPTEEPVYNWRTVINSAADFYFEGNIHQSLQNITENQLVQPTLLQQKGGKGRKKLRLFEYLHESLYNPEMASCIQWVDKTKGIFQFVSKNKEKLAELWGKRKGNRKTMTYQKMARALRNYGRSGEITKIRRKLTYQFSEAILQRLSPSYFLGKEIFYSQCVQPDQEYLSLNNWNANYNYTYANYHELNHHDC
# How it was run: as §1
# ELF4 = ELF4 (Homo sapiens, UniProt Q99607 1-663); settings: protein: recombinant; tags: N-terminal GST; dsDNA, one strand shown
# ELF4, sequence (Q99607 whole entry): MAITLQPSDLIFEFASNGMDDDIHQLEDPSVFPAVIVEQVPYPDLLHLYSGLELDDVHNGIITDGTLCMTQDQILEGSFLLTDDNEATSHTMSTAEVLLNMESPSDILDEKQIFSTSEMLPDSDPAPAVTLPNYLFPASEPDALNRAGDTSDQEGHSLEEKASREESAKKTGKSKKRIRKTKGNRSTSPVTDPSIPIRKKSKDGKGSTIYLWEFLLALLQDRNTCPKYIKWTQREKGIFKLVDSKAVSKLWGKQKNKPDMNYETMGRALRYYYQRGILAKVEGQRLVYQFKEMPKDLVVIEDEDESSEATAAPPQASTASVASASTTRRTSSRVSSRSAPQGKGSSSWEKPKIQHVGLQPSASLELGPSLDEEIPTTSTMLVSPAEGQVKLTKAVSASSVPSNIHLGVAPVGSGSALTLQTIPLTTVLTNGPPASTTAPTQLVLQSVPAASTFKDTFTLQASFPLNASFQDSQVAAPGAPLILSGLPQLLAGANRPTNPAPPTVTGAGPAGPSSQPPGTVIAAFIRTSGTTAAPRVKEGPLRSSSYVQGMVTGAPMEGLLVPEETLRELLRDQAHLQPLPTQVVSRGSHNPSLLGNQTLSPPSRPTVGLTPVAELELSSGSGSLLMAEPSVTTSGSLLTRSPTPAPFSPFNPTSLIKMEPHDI
# How it was run: as §1
# ELK4 = target: T3, ELK4 (Homo sapiens, UniProt P28324-2 1-405); settings: protein: recombinant; tags: N-terminal GST; dsDNA, one strand shown
# T3 sequence: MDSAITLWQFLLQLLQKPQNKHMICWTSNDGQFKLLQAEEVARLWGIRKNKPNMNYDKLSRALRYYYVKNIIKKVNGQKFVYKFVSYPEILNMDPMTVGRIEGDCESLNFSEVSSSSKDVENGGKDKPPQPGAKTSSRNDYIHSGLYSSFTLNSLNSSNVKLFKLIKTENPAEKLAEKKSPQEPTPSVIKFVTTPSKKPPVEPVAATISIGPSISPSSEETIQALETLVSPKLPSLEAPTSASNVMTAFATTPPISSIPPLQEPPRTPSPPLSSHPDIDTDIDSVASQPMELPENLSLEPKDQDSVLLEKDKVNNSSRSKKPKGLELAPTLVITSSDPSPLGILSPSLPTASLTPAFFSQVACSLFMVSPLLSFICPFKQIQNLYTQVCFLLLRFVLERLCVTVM
# How it was run: as §1
# ETV2 = target: T4, ETV2 (Homo sapiens, UniProt O00321 1-342); settings: protein: recombinant; tags: N-terminal GST; dsDNA, one strand shown
# T4 sequence: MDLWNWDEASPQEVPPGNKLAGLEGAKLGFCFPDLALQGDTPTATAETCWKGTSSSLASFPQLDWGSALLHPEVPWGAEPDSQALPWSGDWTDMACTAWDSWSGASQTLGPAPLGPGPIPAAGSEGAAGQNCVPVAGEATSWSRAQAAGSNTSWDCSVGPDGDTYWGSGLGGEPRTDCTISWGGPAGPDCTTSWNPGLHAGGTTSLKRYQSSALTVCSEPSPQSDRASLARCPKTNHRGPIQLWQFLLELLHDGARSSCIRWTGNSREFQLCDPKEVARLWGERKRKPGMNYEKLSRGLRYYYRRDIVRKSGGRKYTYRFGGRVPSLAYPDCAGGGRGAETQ
# How it was run: as §1
# ELF3 = target: T5, ELF3 (Homo sapiens, UniProt P78545 1-371); settings: protein: recombinant; tags: N-terminal GST; dsDNA, one strand shown
# T5 sequence: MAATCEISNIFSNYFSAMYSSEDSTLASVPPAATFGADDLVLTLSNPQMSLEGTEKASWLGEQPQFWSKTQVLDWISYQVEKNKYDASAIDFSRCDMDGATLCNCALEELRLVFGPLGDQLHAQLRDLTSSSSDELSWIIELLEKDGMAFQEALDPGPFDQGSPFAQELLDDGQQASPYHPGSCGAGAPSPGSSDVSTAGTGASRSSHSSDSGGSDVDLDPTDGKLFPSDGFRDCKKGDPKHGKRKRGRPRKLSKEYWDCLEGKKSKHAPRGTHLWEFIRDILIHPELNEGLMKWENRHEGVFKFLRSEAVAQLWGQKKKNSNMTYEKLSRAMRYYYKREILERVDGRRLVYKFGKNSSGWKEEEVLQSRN
# How it was run: as §1
# CRX = CRX (Homo sapiens, UniProt O43186 1-299); settings: protein: recombinant; tags: N-terminal GST; dsDNA, one strand shown
# CRX, sequence (O43186 whole entry): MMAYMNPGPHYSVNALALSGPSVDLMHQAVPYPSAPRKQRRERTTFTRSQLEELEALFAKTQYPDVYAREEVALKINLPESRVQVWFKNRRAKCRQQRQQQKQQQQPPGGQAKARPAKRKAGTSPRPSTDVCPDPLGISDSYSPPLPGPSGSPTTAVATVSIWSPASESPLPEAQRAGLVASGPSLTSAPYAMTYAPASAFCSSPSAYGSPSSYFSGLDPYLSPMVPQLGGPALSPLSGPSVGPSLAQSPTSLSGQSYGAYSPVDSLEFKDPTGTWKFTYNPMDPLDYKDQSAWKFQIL
# How it was run: as §1
# ETV1 = ETV1 (Homo sapiens, UniProt P50549 1-477); settings: protein: recombinant; tags: N-terminal GST; dsDNA, one strand shown
# ETV1, sequence (P50549 whole entry): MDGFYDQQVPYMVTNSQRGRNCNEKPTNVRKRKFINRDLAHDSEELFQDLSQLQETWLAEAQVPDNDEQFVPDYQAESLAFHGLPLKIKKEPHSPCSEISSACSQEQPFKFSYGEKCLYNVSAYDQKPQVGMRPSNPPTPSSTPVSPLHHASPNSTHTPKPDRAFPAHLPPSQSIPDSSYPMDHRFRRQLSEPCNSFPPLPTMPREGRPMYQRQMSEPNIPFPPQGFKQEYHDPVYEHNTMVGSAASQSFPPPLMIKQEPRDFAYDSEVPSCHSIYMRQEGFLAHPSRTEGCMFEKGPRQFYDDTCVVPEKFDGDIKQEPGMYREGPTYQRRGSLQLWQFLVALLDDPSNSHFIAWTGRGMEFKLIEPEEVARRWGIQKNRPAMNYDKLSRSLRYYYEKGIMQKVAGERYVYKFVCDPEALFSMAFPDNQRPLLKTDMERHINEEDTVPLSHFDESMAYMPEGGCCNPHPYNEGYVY
# How it was run: as §1
# ERF = target: T6, ERF (Homo sapiens, UniProt P50548 1-548); settings: protein: recombinant; tags: N-terminal GST; dsDNA, one strand shown
# T6 sequence: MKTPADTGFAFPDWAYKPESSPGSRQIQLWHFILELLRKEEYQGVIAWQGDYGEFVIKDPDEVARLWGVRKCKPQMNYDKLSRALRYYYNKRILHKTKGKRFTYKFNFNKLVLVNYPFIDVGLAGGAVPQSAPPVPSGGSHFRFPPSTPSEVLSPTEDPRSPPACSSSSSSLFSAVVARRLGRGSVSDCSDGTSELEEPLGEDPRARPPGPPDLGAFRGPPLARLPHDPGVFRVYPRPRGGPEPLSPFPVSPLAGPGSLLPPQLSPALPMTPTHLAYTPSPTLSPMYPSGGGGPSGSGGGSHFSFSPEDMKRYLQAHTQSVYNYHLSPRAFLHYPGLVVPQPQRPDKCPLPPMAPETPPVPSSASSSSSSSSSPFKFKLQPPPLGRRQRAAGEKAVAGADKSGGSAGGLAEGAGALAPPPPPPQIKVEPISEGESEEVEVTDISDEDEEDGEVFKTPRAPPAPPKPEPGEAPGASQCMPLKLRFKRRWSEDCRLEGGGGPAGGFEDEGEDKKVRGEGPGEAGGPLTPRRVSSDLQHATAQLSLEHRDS
# How it was run: as §1
# ETV3L = target: T7, ETV3L (Homo sapiens, UniProt Q6ZN32 1-361); settings: protein: recombinant; tags: N-terminal GST; dsDNA, one strand shown
# T7 sequence: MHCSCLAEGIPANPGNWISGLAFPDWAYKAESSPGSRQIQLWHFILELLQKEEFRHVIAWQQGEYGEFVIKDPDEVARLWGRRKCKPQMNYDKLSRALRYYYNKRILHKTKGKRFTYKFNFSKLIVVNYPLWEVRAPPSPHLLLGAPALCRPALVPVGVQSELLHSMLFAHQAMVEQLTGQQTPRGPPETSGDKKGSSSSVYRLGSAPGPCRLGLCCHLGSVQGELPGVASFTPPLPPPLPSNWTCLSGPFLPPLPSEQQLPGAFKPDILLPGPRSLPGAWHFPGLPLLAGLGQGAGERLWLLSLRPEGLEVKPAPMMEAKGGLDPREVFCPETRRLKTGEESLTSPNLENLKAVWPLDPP
# How it was run: as §1
# ETS2 = target: T8, ETS2 (Homo sapiens, UniProt P15036 1-469); settings: protein: recombinant; tags: N-terminal GST; dsDNA, one strand shown
# T8 sequence: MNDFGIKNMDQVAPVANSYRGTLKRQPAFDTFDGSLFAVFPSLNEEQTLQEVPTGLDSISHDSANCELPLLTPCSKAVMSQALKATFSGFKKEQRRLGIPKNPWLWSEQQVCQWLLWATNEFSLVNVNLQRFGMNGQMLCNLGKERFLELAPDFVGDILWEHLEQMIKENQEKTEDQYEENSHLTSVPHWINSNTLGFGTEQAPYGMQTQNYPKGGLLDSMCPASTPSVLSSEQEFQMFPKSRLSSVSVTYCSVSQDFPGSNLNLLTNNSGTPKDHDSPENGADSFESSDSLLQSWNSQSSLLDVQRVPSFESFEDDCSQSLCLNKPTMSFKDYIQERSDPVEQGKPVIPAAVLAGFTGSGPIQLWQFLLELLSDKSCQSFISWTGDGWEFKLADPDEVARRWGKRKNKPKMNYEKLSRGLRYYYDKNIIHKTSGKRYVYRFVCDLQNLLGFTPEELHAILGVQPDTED
# How it was run: as §1
# SPDEF = target: T9, SPDEF (Homo sapiens, UniProt O95238 1-335); settings: protein: recombinant; tags: N-terminal GST; dsDNA, one strand shown
# T9 sequence: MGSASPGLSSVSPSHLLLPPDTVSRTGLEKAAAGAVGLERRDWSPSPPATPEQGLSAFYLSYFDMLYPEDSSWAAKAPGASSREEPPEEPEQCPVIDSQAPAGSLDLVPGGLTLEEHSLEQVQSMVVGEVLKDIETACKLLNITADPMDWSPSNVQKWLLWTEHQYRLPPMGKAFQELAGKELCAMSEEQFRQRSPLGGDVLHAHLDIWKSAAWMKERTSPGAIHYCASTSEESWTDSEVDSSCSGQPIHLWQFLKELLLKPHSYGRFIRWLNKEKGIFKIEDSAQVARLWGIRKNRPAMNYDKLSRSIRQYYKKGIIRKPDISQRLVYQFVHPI
# How it was run: as §1
# ETV7 = target: T10, ETV7 (Homo sapiens, UniProt Q9Y603 1-341); settings: protein: recombinant; tags: N-terminal GST; dsDNA, one strand shown
# T10 sequence: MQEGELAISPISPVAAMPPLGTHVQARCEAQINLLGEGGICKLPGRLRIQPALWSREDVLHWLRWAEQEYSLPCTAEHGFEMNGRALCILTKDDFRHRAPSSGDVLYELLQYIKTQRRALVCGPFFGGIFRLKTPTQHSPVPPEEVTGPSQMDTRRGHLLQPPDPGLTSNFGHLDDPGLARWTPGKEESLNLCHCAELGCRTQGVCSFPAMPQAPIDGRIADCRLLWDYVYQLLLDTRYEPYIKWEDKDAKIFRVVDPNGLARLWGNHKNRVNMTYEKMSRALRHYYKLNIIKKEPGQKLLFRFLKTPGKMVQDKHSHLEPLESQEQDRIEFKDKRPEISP
# How it was run: as §1
# ELF5 = target: T11, ELF5 (Homo sapiens, UniProt Q9UKW6-2 1-255); settings: protein: recombinant; tags: N-terminal GST; dsDNA, one strand shown
# T11 sequence: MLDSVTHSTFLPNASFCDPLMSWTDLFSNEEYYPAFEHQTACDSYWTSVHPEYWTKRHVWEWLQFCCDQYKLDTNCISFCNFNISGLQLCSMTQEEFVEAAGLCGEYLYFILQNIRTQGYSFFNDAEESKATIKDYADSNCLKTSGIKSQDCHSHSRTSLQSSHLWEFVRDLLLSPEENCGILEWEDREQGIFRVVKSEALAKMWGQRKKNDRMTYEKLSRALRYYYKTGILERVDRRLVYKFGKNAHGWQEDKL
# How it was run: as §1
# ETV3 = target: T12, ETV3 (Homo sapiens, UniProt P41162-2 1-143); settings: protein: recombinant; tags: N-terminal GST; dsDNA, one strand shown
# T12 sequence: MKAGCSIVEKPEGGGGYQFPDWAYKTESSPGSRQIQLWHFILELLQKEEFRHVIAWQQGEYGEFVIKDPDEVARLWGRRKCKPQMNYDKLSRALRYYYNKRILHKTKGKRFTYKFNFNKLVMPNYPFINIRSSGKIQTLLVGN
# How it was run: as §1
# ETV6 = ETV6 (Homo sapiens, UniProt P41212 1-452); settings: protein: recombinant; tags: N-terminal GST; dsDNA, one strand shown
# ETV6, sequence (P41212 whole entry): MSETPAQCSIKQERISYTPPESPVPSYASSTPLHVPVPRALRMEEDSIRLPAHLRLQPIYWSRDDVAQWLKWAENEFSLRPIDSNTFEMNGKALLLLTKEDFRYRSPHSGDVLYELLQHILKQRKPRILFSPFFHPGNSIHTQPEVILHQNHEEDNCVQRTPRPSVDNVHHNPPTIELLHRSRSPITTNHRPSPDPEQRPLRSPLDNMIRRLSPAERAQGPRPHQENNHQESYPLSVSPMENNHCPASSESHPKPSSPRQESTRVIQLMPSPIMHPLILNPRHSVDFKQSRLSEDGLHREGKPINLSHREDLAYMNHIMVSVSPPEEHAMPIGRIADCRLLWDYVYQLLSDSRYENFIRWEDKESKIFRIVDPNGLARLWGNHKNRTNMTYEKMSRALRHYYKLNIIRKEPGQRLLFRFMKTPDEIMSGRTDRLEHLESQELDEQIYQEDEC
# How it was run: as §1
sequence,measurement,setting,value
TCTAAT,binding signal,FEV,"1.16 fold enrichment (6-mer frequency, TF over GST control)"
same,binding signal,ETV5,"1.17 fold enrichment (6-mer frequency, TF over GST control)"
same,binding signal,HSF1,"1.73 fold enrichment (6-mer frequency, TF over GST control)"
same,binding signal,SPIC,"1.26 fold enrichment (6-mer frequency, TF over GST control)"
same,binding signal,ELF4,"1.21 fold enrichment (6-mer frequency, TF over GST control)"
same,binding signal,ELK4,"1.18 fold enrichment (6-mer frequency, TF over GST control)"
same,binding signal,ETV2,"1.22 fold enrichment (6-mer frequency, TF over GST control)"
same,binding signal,ELF3,"1.16 fold enrichment (6-mer frequency, TF over GST control)"
same,binding signal,CRX,"2.37 fold enrichment (6-mer frequency, TF over GST control)"
same,binding signal,ETV1,"1.26 fold enrichment (6-mer frequency, TF over GST control)"
same,binding signal,ERF,"1.26 fold enrichment (6-mer frequency, TF over GST control)"
same,binding signal,ETV3L,"1.14 fold enrichment (6-mer frequency, TF over GST control)"
same,binding signal,ETS2,"1.21 fold enrichment (6-mer frequency, TF over GST control)"
same,binding signal,SPDEF,"1.21 fold enrichment (6-mer frequency, TF over GST control)"
same,binding signal,ETV7,"1.07 fold enrichment (6-mer frequency, TF over GST control)"
same,binding signal,ELF5,"1.11 fold enrichment (6-mer frequency, TF over GST control)"
same,binding signal,ETV3,"1.05 fold enrichment (6-mer frequency, TF over GST control)"
same,binding signal,ETV6,"1.2 fold enrichment (6-mer frequency, TF over GST control)"
